In PubChem BioAssay AID504725 (Broad Institute, 2011):
Potency and affinity values are given separately. Calls of active or inactive are those of the source. No rule for the calls is given here.

These compounds were tested against KSHV LANA C-terminal domain (residues 932-1162) binding to LBS DNA (UniProt O40947) (assay: KSHV LANA DNA-binding disruption – biochemical, fluorescence polarization, cherry-picked samples, dose response (AID 504725)). Conditions: MBP-C-LANA / FAM-LBS DNA fluorescence polarization, percent change from plate compound-well median; series mostly up to 35 µM; activity change, negative = inhibition: at the top concentration.

Activity change, negative = inhibition, inactive:
CCSc1nnc(Cc2cc(=O)[nH]c(=O)[nH]2)n1-c1ccc(F)cc1 -1.06%
Cc1ccc(NC(=O)CN(C)C(=O)c2nn(C)c(=O)c3ccccc23)cc1 5.21%
CSCCC(NC(=O)c1ccccc1Cl)C(=O)N1CCCC(C)C1 (stereo not drawn) 0.532%
Nc1ccc(-c2nc3ccc(C(=O)O)cc3s2)cc1 -0.136%
CN(C)/C=N/c1nc2nccc(-c3ccc(Cl)cc3)n2n1 5.16%
O=C(Nc1ccc(Br)cn1)c1cccc2ccccc12 3.91%
O=C1c2ccccc2C(Nc2ccc3c(c2)OCCO3)N1Cc1ccc2c(c1)OCO2 (stereo not drawn) 2.85%
O=C(c1coc(=O)c(Br)c1)N1CCCc2ccccc21 -7.34%
COCCN(C(=O)CN1CCCc2ccccc21)c1c(N)n(Cc2ccccc2)c(=O)[nH]c1=O 4.91%
COc1cccc(NC(=O)N(CCN(C)C)C(C)c2cccnc2)c1 (stereo not drawn) 1.39%
Cc1cccc(N(Cc2ccccc2)C(=O)C2CCN(C(=O)c3ccccc3C)CC2)c1 -0.766%
CSc1n[nH]c(=O)n1-c1cccc(Cl)c1 1.84%
CC1=[N+](C)N(c2ccccc2)C(=O)C1N=C/C=C/c1ccccc1 (stereo not drawn) -1.31%
O=C(NCCCN1CCCC1=O)c1ccc2c(c1)ncn2C1CCCCC1 3.25%
O=[N+]([O-])c1cccc(CSc2nc3ccccc3[nH]2)c1 -3.84%
Cc1ccc(OCC(=O)NC(=S)Nc2cccc(NC(=O)c3ccc(Cl)cc3Cl)c2)cc1 1.16%
CCOc1ccccc1N1CCN(C(=O)c2ccc3nc(N)sc3c2)CC1 1.38%
Cn1c(=O)c2c(nc(N/N=C/c3ccc(OC(=O)c4ccco4)cc3)n2Cc2ccc(F)cc2)n(C)c1=O 1.89%
N=c1ccn(Cc2ccc(Cl)cc2)cc1 -0.38%
CCOC(=O)C1(Cc2cccc(F)c2)CCN(Cc2c(C)nn(CC)c2C)CC1 -0.116%
COc1cccc(NC(=S)N2CCN(C(c3ccccc3)c3ccccc3)CC2)c1 4.03%
COc1ccc(/C=C/C(=O)NC(=S)Nc2ccc(S(N)(=O)=O)cc2)cc1 -5.56%
COc1cccc(NC(=O)CN(C)CC(=O)NCc2ccco2)c1 -0.425%
COc1cccc2[nH]c(C(=O)NC(C)c3ccccc3)cc12 (stereo not drawn) -2.36%
Cc1cc(-c2nnc(SCC(=O)Nc3ccccc3)n2C)no1 0.481%
COc1cccc(OC)c1C(=O)Nc1cc(C)on1 1.95%
Cc1cc(C)nc(SCC(=O)N/N=C/c2cc(C)n(-c3ccccc3C)c2C)n1 -0.359%
Cc1cnc(NC(=O)Cc2c[nH]c3ccccc23)s1 1.63%
CCCn1c(SCC(=O)NCc2cccs2)nc2c1c(=O)n(C)c(=O)n2C 1.8%
COc1cccc(OCCCn2cc(/C=C3/C(=N)N4C=C(C)SC4=NC3=O)c3ccccc32)c1 -11.7%
CCCc1cc(C(=O)Nc2ccc(C(=O)c3ccc(C)cc3)cc2)n(C)n1 3.29%
CCN(CC)C(=S)SC1CCCCN(C(=O)c2ccccc2)C1=O (stereo not drawn) 0.524%
Cc1c(Cl)cccc1NS(=O)(=O)c1ccc2c(c1)C1C=CCC1C(c1ccc(C(=O)O)cc1)N2 (stereo not drawn) -9.15%
Cc1ccc(S(=O)(=O)/N=C2/C=C(Sc3ncn[nH]3)C(=O)c3ccccc32)cc1 -4.55%
Cc1nn(Cc2c(F)c(F)c(F)c(F)c2F)c(C)c1NC(=O)c1ccnn1C -5.68%
CN1CCN(C(=S)c2ccc(N(C)C)cc2)CC1 1.86%
O=C(COC(=O)c1ccc([N+](=O)[O-])o1)NCCCc1ccccc1 -6.75%
CCCC1(C2CCCC2)NC(=O)NC1=O (stereo not drawn) 2.68%
